Data taken from PubChem BioAssay.
A number with no mark means an inactive call. The rule behind the calls is not given here.

The molecules below were run on Aerobactin synthetase IucA (Klebsiella pneumoniae hvKP1) (assay: IucA enzyme inhibition, primary screen, biochemical, Spectrum library (AID 1346200;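 note: 100% = wells without compound and 0% = wells lacking enzyme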)). Conditions: malachite green pyrophosphate, A620, at 8 µM, stronger effect = lower value.

In order of falling activity remaining:
1. CC(=O)OC1CCC2C3CCc4cc(O)ccc4C3CCC12C (centres undefined)  123%
2. c1ccc(CN(CC2=NCCN2)c2ccccc2)cc1  120%
3. c1ccc(CC2=NCCN2)cc1  118%
4. CO/N=C(/C(=O)N[C@@H]1C(=O)N2C(C(=O)O)=C(COC(C)=O)CS[C@H]12)c1csc(N)n1  117%
5. COc1ccc2c(c1)CCC1C2CCC2(C)C1C[C@@H](O)C2O (some centres undefined)  114%
6. O=C(O)[C@H]1/C(=C/CO)O[C@@H]2CC(=O)N21  112%
7. CC(C)(C)NC[C@H](O)c1ccc(O)c(CO)c1  112%
8. CNCC[C@@H](Oc1ccccc1)c1ccccc1  111%
9. CCN(CC)CCNC(=O)COc1ccc(OC)cc1  108%
10. CCCC(=O)Nc1ncnc2c1ncn2C1O[C@@H]2COP(=O)(O)O[C@H]2[C@H]1OC(=O)CCC (some centres undefined)  107%
11. COc1cc(NS(C)(=O)=O)ccc1Cc1c2ccccc2nc2ccccc12  104%
12. COc1cc(O)c2c(=O)c(O)c(-c3ccc(O)c(O)c3)oc2c1  103%
13. N[C@@H](CCC(=O)N[C@@H](CS)C(=O)NCC(=O)O)C(=O)O  101%
14. O=C(OC[C@H]1O[C@H](OC(=O)c2cc(O)c(O)c(OC(=O)c3cc(O)c(O)c(O)c3)c2)[C@H](OC(=O)c2cc(O)c(O)c(OC(=O)c3cc(O)c(O)c(O)c3)c2)[C@@H](OC(=O)c2cc(O)c(O)c(OC(=O)c3cc(O)c(O)c(O)c3)c2)[C@@H]1OC(=O)c1cc(O)c(O)c(OC(=O)c2cc(O)c(O)c(O)c2)c1)c1cc(O)c(O)c(OC(=O)c2cc(O)c(O)c(O)c2)c1  100%
